# Active and inactive are the calls of the source. Rule for the calls: active = hit-call score of the fitted dose curve at least 0.9, where 1 is the maximum; inactive = score below 0.9.
# Test: CCTE_Shafer_MEA_acute_firing_rate_mean: CCTE's Neural Acute Assay for Mean Firing Rate, Shafer Lab (AID 2284009)
# Protocol: CCTE_Shafer_MEA_acute assay is conducted using Axion Biosystems 48 well microelectrode array (MEA) plates and Maestro recording system. Each well of the MEA plate contains a grid of 16 microelectrodes embedded in the culture surface. Electrically active cells, such as neurons, can be cultured over the electrodes, and electrical activity in these cells can be recorded extracellularly. The spontaneous firing of neurons is captured from each electrode on a microsecond timescale providing both temporally and spatially precise data. […] The CCTE_Shafer_MEA_acute assay uses primary cultures of rat cortical neurons. As these cultures mature over time, neural networks develop functional activity and form cohesive networks in which electrical activity can be highly coordinated. Baseline 40-minute recordings are made on days post-plating 13 or 15, followed by a secondary 40-minute recording after chemical exposure.CCTE_Shafer_MEA_acute_firing_rate_mean is a component of the CCTE_Shafer_MEA_acute assay. It measures the frequency number of spikes (action potential firings) as the total number of spikes divided by the length of the recording in a microelectrode array (MEA) using Axion Biosystems Maestro 768 channel amplifier with the AxIS adaptive spike detector. The firing rate is divided by the number of electrodes to report a well-mean value. The recordings before and after chemical treatment are used to calculate a percent change in the mean firing rate in each well.Data from the assay component CCTE_Shafer_MEA_acute_firing_rate_mean was analyzed into 1 assay endpoint. This assay endpoint, CCTE_Shafer_MEA_acute_firing_rate_mean, was analyzed in the negative analysis fitting direction relative to DMSO as the negative control and baseline of activity. Using a type of functional reporter, gain or loss-of-signal activity can be used to understand electrical activity.
# Spontaneous activity in the cortical cultures was recorded using an Axion Biosystems Maestro 768 channel amplifier and Axion Integrated Studios (AxIS) v1.8 (or later) software. The amplifier recorded from all channels simultaneously (gain = 1200 x; sampling rate = 12.5 kHz/channel): raw signals were filtered with a Butterworth band-pass filter (300-5000 Hz), which filters out slower local field potentials leaving only fast potentials, i.e., "spikes", arising from extracellular currents associated with action potentials (Pine 2006; Wheeler and Nam 2011). On-line spike detection of filtered signals was conducted with the AxIS adaptive spike detector, using a threshold of 8x the root mean squared (rms) noise on each channel. Any electrodes with rms noise levels greater than 5 uV were grounded (e.g., no data were recorded). Once grounded, an electrode was grounded for the duration of the experiment. All recordings were conducted at 37 C. Wells were deemed usable if on the day of the exposure >/= 10 electrodes were active (defined as >/= 5 spikes/min). On DIV 13 or 15, a minimum of three wells from one cortical culture preparation were treated with each compound (0.03-40 uM). Prior to recording baseline activity, each mwMEA plate was placed in the Maestro at 37 C and allowed to sit for 20 min while firing rates stabilized. Baseline activity (40 min) was recorded before the addition of each compound. An additional 40 min of spontaneous activity was recorded in the presence of each compound. Changes in network parameters relative to baseline were assessed following compound treatment.
SMILES,outcome,AC50
O=C(c1ccc(O)cc1O)c1ccc(O)cc1O,inactive,–
CSC(=O)c1cccc2nnsc12,inactive,–
CC(C)CCCCCCc1ccc(O)cc1,–,6.03 µM (active)
C=CCOC(Cn1ccnc1)c1ccc(Cl)cc1Cl (centres undefined),–,6.09 µM (active)
COC(=O)c1ccccc1C(=O)O,inactive,–
CCCCC(CC)CN1C(=O)C2C3C=CC(C3)C2C1=O (centres undefined),–,30.1 µM (active)
CCCN(CCC)c1c([N+](=O)[O-])cc(C(F)(F)F)c(N)c1[N+](=O)[O-],inactive,–
Oc1ccc(C(c2ccc(O)cc2)C(Cl)(Cl)Cl)cc1,–,4.04 µM (active)
CC(C)(c1ccc(O)cc1)c1ccc(O)cc1,–,5.7 µM (active)
CC1(C)C(C=C(Cl)Cl)C1C(=O)OCc1cccc(Oc2ccccc2)c1 (centres undefined),inactive,–
N#CSCSc1nc2ccccc2s1,inactive,–
CCNc1nc(N)nc(Cl)n1,inactive,–
O=C(c1ccccc1)C1CCCCC1,inactive,–
Cc1nn(C)c(Oc2ccccc2)c1C=NOCc1ccc(C(=O)OC(C)(C)C)cc1,–,0.00449 µM (active)
C#CCOC(=O)[C@@H](C)Oc1ccc(Oc2ncc(Cl)cc2F)cc1,inactive,–
OB(O)O,inactive,–
CC(C)(C)[C@@H](O)[C@@H](Cc1ccc(Cl)cc1)n1cncn1,inactive,–
O=C(Nc1ccc([N+](=O)[O-])cc1Cl)c1cc(Cl)ccc1O,–,0.114 µM (active)
O=C(O)c1ccccc1,inactive,–
